Screening data deposited in PubChem by National Center for Advancing Translational Sciences (NCATS).
Cycloheximide cs – counter-screen for Shiga toxin inhibitors: cycloheximide protein synthesis inhibition; AID 2314; cell reporter, cycloheximide protein synthesis inhibition counterscreen; 300,000 tested, 12% active; max response, %; in the data active = max response mostly above about 13%, no sharp cut-off; inactive = mostly below about 14%; also: read at 38.3 µM for the half of the compounds with a filed dose
Pf growth 96h – P. falciparum growth inhibition at 96 hours. Potency, µM (titrated, usually from 28.7 µM), hits mostly inhibitors. P. falciparum luciferase reporter growth, 96 h. 320,000 tested, 6.9% active
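Luminescence readout: decreased luciferase signal marks inhibited growth of reporter-expressing P. falciparum in infected red cells (2% hematocrit, 0.05% parasitemia final), exposed to compound two generations (96 h, 37 C, 5% CO2).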
HCV inh – blocks hepatitis C virus | Huh7.5.1 HCVcc-Cre infection, luciferase reporter, 44 h | Potency, µM (highest dose often 41.8 µM), usual class: inhibitors | 340,000 tested, 3.4% active
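Compounds are dispensed onto cells plated 4 h earlier at 1,000 per well, with HCVcc-Cre virus (about 0.5 moi) added next. Following 44 h of culture, luminescent signal is measured for 15 sec after 15 min with substrate at room temperature.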
AMA1 RON2 block – inhibitors of Plasmodium falciparum AMA1-RON2 interaction; AlphaScreen AMA1-biotinylated RON2 peptide binding; Potency, µM (top dose mostly 58.2 µM), actives largely listed as inhibitors; 360,000 tested, 0.2% active; also: nearly all actives have a fitted effect of over 45% in size
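AMA1 (3D7) with his tag at 25 nM final met compounds first, then biotinylated RON2 peptide at 25 nM; detection used donor plus acceptor beads, 10 µg/mL apiece, read by AlphaScreen after 30 min at room temperature.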
Pf growth 48h – inhibits P. falciparum growth in the first generation, 48 h; P. falciparum luciferase growth in erythrocytes, 48 h; Potency, µM (highest dose often 28.7 µM), usual class: inhibitors; 310,000 tested, 5.9% active; AID 504832
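Compounds are pin-transferred into medium, infected erythrocytes (2% hematocrit, 0.1% parasitemia final) are added, and plates sit one parasite generation at 37 C in 5% CO2. Detection reagent is then added and luminescence measured.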
Shiga toxin inh – blocks Shiga toxin action in Vero cells; Vero cells, Shiga toxin protein synthesis inhibition reporter; inhibition, % at 38.7 µM; 290,000 tested, 9.2% active; in the data active = inhibition mostly above about 28%, no sharp cut-off; inactive = mostly below about 43%
Each line names hits and unclear results; the compound was inactive in the other large screens; ! = a repeat was not active. Sampled rows, rich in hits. Any-hit rate of the full collection: about 21%. Unless noted, calls follow the shape of the dose curve; as a rule, active = well fitted curve in the direction sought with a large enough effect; inconclusive = small, poorly fitted or top-dose-only effect, or another doubt; inactive = no such curve, though single readings can be large; an effect the other way counts as inactive or inconclusive.

CC(=O)Nc1cccc(-c2csc(C(C)(NC(C)=O)c3ccccc3)n2)c1 (stereo unspecified)	none (no result: Cycloheximide cs, Pf growth 96h, HCV inh, Pf growth 48h, Shiga toxin inh)
COc1ccccc1N(CC(O)COc1c(C)cc(C)cc1C)S(=O)(=O)c1ccccc1 (stereo unspecified)	Pf growth 96h 13µM, HCV inh inconclusive, Pf growth 48h 12µM
Cc1cc2c(cc1C)-c1nnnn1C(N1CCC(Cc3ccccc3)CC1)C(=O)N2 (stereo unspecified)	none (no result: Cycloheximide cs, Pf growth 96h, HCV inh, Pf growth 48h, Shiga toxin inh)
O=C(NNC(=O)C1CC=CCC1)c1ccccc1Cl (stereo unspecified)	Cycloheximide cs 20
O=C(Cc1cccs1)Nc1cccc(-c2nc3ccccc3o2)c1	Pf growth 96h inconclusive, HCV inh inconclusive
O=C(CSc1nc(NS(=O)(=O)c2ccccc2)cc(=O)[nH]1)Nc1ccccc1Cl	Pf growth 96h inconclusive, HCV inh inconclusive
O=C1C(Cc2ccc(F)cc2)SC(=Nc2ccccc2)N1c1ccccc1 (stereo unspecified)	Pf growth 96h inconclusive, Pf growth 48h 10µM
O=C(Nc1ccc(NS(=O)(=O)c2ccccc2)c(Cl)c1)c1ccccc1	none (no result: Cycloheximide cs, Pf growth 96h, Pf growth 48h, Shiga toxin inh)
O=C(Nc1ccc(N2CCOCC2)cc1)c1ccc(Cl)c(S(=O)(=O)N2CCCCC2)c1	Pf growth 96h inconclusive, HCV inh 2.5µM, Pf growth 48h 10µM (no result: Cycloheximide cs, Shiga toxin inh)
COc1ccc([N+](=O)[O-])cc1NC(=S)NC(NC(=O)Cc1ccc(OC)c(OC)c1)C(Cl)(Cl)Cl (stereo unspecified)	HCV inh 7.9µM, Pf growth 48h inconclusive
COCCn1c(SCC(=O)Nc2ccc(S(=O)(=O)N(C)C)cc2)nc2ccccc21	Pf growth 96h 4.1µM (no result: Pf growth 48h)
Fc1ccc(NC(=S)N/N=C/c2cccc(Br)c2)c(F)c1	Pf growth 96h inconclusive (no result: Pf growth 48h)
CCc1nc2c(OCc3ccc(F)c(F)c3)cccn2c1N(C)C(=O)c1cccs1	none (no result: Cycloheximide cs, Pf growth 96h, HCV inh, Pf growth 48h, Shiga toxin inh)
O=[N+]([O-])c1cccc(N=Nc2ccc(O)cc2O)c1	HCV inh 1.78µM (no result: Cycloheximide cs, Pf growth 96h, Pf growth 48h, Shiga toxin inh)
COc1ccc(-c2cc(C(=O)N3CCCCCC3)c3ccccc3n2)cc1	Pf growth 96h 3.3µM, HCV inh inconclusive, Pf growth 48h 9.3µM (no result: Cycloheximide cs, Shiga toxin inh)
COc1ccc(/C=N/NC(=O)c2cc3c(OC)ccc(OC)c3[nH]2)cc1O	Pf growth 96h inconclusive, HCV inh inconclusive, Pf growth 48h 3.7µM
Cc1ccc(-c2csc3ncnc(SCC(=O)Nc4nnc(C)s4)c23)cc1	none
Cc1c(C(=O)OCC(=O)N(C)Cc2ccc(Cl)cc2)oc2ccccc12	none (no result: Cycloheximide cs, Shiga toxin inh)
Cc1c(OC(C)C(=O)N2C[C@H]3C[C@@H](C2)c2cccc(=O)n2C3)ccc2c3c(c(=O)oc12)CCC3 (stereo partly specified)	Pf growth 96h 10µM, HCV inh inconclusive
Cc1cccc(N=N/C(=C\O)C(=O)c2ccc(Br)cc2)c1	HCV inh 10µM
CC1(C)CCCC2(C)C(OCCO)=CC(=O)C=C12 (stereo unspecified)	none (no result: Cycloheximide cs, Pf growth 96h, HCV inh, Pf growth 48h, Shiga toxin inh)
CCn1nc(NC(=O)c2ccco2)c2cc3ccccc3nc21	Pf growth 96h 9.3µM, HCV inh inconclusive (no result: Pf growth 48h)
CN1C=CC(=C[N+](=O)[O-])N(C)C1=O	none (no result: Cycloheximide cs, Pf growth 96h, HCV inh, Pf growth 48h, Shiga toxin inh)
Cc1ccc(S(=O)(=O)N(CC(=O)N/N=C/c2ccccc2C(=O)O)c2cc(Cl)cc(Cl)c2)cc1	Pf growth 96h inconclusive
O=C(COC(=O)c1cnccn1)c1cccc([N+](=O)[O-])c1	none
COc1ccc(C(=O)NC(=S)NNC(=O)c2ccccc2C)cc1	HCV inh inconclusive (no result: Cycloheximide cs, Pf growth 96h, Pf growth 48h, Shiga toxin inh)
O=C(CC12CC3CC(CC(C3)C1)C2)NC(=S)Nc1ccc(CN2CCOCC2)cc1	Pf growth 48h inconclusive
Cc1ccc(OCCC(=O)NNC(=O)c2nn(C)c(=O)c3ccccc23)cc1	Pf growth 96h inconclusive, Pf growth 48h inconclusive (no result: Cycloheximide cs, Shiga toxin inh)
COc1ccc(NS(=O)(=O)c2ccc(NC(=S)NC(=O)c3ccc(Br)cc3)cc2)nn1	Pf growth 96h 12µM
Cc1oc(-c2ccccc2F)nc1CS(=O)CC(=O)NC1CCCC1 (stereo unspecified)	none
COc1cc(CNc2ncn[nH]2)ccc1OCc1cccc(C)c1	Cycloheximide cs 48, Shiga toxin inh 70
CCCCn1nnc(NC(=O)c2cc3ccccc3o2)n1	Cycloheximide cs 44.4, Shiga toxin inh 41.6 (no result: Pf growth 96h)
O=C(CCC(=O)Nc1ccc(F)cc1)N/N=C/c1ccc(Br)cc1	Pf growth 96h 3.7µM
COc1ccc(Cc2nnc(NC(=O)C3CCCO3)s2)cc1 (stereo unspecified)	Cycloheximide cs 24, Pf growth 96h inconclusive
O=C1NCCCC1C(=O)N/N=C/c1cccc(Cl)c1 (stereo unspecified)	Pf growth 48h inconclusive
O=C(O)CC1S/C(=N/N=C/c2ccc([N+](=O)[O-])cc2)N(c2ccc(O)cc2)C1=O (stereo unspecified)	none
CCCCN(CC)c1nc(-c2ccncc2)nc2ccccc12	HCV inh 5.62µM, Pf growth 48h 2.94µM (no result: Pf growth 96h)
CC(=O)N/C(=N/c1nc(C)cc(C)n1)Nc1cc(C)cc(C)c1	Pf growth 96h inconclusive (no result: Pf growth 48h)
CCC1CSC(=Nc2ccc(C)cc2)N1C(=O)CN1C(=O)NC2(CCCC2)C1=O (stereo unspecified)	Cycloheximide cs 34, Shiga toxin inh 74 (no result: HCV inh)
C=CCN1CCN(C(=O)c2oc3ccccc3c2C)CC1	Cycloheximide cs 20.3, Pf growth 96h inconclusive
CCNC(=O)C/C(C)=N/NC(=O)C(=O)Nc1ccc(CC)cc1	Cycloheximide cs 26
O=C(O)c1ccc(OCc2ccc(C(=O)O)o2)cc1	Cycloheximide cs 15
CCc1cccc(CC)c1-n1c(SCn2nnc3ccccc3c2=O)nnc1-c1cccnc1	Pf growth 96h 4.15µM (no result: Pf growth 48h)
CC(=O)Nc1nc2c(ncn2COCCOC(C)=O)c(=O)[nH]1	Pf growth 96h 13µM (no result: AMA1 RON2 block)
Cc1ccsc1CNC1C2CC3CC(C2)CC1C3 (stereo unspecified)	none
Cc1ccc(C(=O)Nc2ncc3c(n2)CC(c2ccco2)CC3=O)cc1 (stereo unspecified)	Cycloheximide cs 25.7
COc1ccc(N/C=C/C(=O)c2ccc(OC)c(OC)c2)cc1	Cycloheximide cs 24, Pf growth 96h inconclusive, Pf growth 48h inconclusive, Shiga toxin inh 56
O=C(NCc1ccco1)C1CCN(C(=O)c2ccc(Cl)cc2Cl)CC1	none
C[C@H](CO)N1C[C@H](C)[C@@H](CN(C)Cc2ccncc2)Oc2c(NS(=O)(=O)c3ccc(F)cc3)cccc2C1=O	none (no result: Cycloheximide cs, Pf growth 96h, Pf growth 48h, Shiga toxin inh)
O=C(C1=C[C@H](c2ccc(Br)cc2)C[C@H](OCCCCO)O1)N1CCN(Cc2ccc3c(c2)OCO3)CC1	Pf growth 96h 4.1µM, HCV inh inconclusive, Pf growth 48h 1.5µM
CCCNC(=S)Nc1ccc(S(N)(=O)=O)cc1	none
CN(Cc1cccc(F)c1)C(=O)c1ccc2c(=O)n3c(nc2c1)CCC3	none
